# Laboratory results: PubChem BioAssay (NCATS)
# Results filed as inconclusive are left out. A call without a number means that no potency is given here. Unmarked numbers belong to inactive results. Active and inactive are the calls of the source. Calls follow the shape of the dose curve; as a rule, active = well fitted inhibition curve with a large enough effect; inconclusive = small, poorly fitted or top-dose-only effect; inactive = flat fitted curve, though single readings scatter.
# Legend:
# [1] = qHTS profiling for inhibitors of Plasmodium falciparum proliferation (AID 504749); also: nearly all actives have a fitted effect of over 60% in size; settings: P. falciparum in erythrocytes, SYBR Green DNA, 72 h
# In short: (§1)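 Each compound contacts P. falciparum-infected red blood cells for 72 h at 37 C; lysis buffer (Tris, EDTA, saponin, Triton X, SYBR Green I) is added and fluorescence measured next morning; values normalized to controls.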
# 3D7 = assay: as above; settings: P. falciparum in erythrocytes, SYBR Green DNA, 72 h; series mostly up to 28.7 µM
# In short: as §1
# 7G8 = assay: as above; settings: P. falciparum in erythrocytes, SYBR Green DNA, 72 h; series mostly up to 28.7 µM
# In short: as §1
# AA1029 = assay: as above; settings: P. falciparum in erythrocytes, SYBR Green DNA, 72 h; series mostly up to 28.7 µM
# In short: as §1
# AS120 = assay: as above; settings: P. falciparum in erythrocytes, SYBR Green DNA, 72 h; series mostly up to 28.7 µM
# In short: as §1
# ATS189 = assay: as above; settings: P. falciparum in erythrocytes, SYBR Green DNA, 72 h; series mostly up to 28.7 µM
# In short: as §1
# CP191 = assay: as above; settings: P. falciparum in erythrocytes, SYBR Green DNA, 72 h; series mostly up to 28.7 µM
# In short: as §1
# CP201 = assay: as above; settings: P. falciparum in erythrocytes, SYBR Green DNA, 72 h; series mostly up to 28.7 µM
# In short: as §1
# CP203 = assay: as above; settings: P. falciparum in erythrocytes, SYBR Green DNA, 72 h; series mostly up to 28.7 µM
# In short: as §1
# CP211 = assay: as above; settings: P. falciparum in erythrocytes, SYBR Green DNA, 72 h; series mostly up to 28.7 µM
# In short: as §1
# CP217 = assay: as above; settings: P. falciparum in erythrocytes, SYBR Green DNA, 72 h; series mostly up to 28.7 µM
# In short: as §1
# CP237 = assay: as above; settings: P. falciparum in erythrocytes, SYBR Green DNA, 72 h; series mostly up to 28.7 µM
# In short: as §1
# ATS95 = assay: as above; settings: P. falciparum in erythrocytes, SYBR Green DNA, 72 h; series mostly up to 28.7 µM
# In short: as §1
# C2A = assay: as above; settings: P. falciparum in erythrocytes, SYBR Green DNA, 72 h; series mostly up to 28.7 µM
# In short: as §1
# CP185 = assay: as above; settings: P. falciparum in erythrocytes, SYBR Green DNA, 72 h; series mostly up to 28.7 µM
# In short: as §1
# CP192 = assay: as above; settings: P. falciparum in erythrocytes, SYBR Green DNA, 72 h; series mostly up to 28.7 µM
# In short: as §1
# CP194 = assay: as above; settings: P. falciparum in erythrocytes, SYBR Green DNA, 72 h; series mostly up to 28.7 µM
# In short: as §1
# CP215 = assay: as above; settings: P. falciparum in erythrocytes, SYBR Green DNA, 72 h; series mostly up to 28.7 µM
# In short: as §1
# CP238 = assay: as above; settings: P. falciparum in erythrocytes, SYBR Green DNA, 72 h; series mostly up to 28.7 µM
# In short: as §1
# CP247 = assay: as above; settings: P. falciparum in erythrocytes, SYBR Green DNA, 72 h; series mostly up to 28.7 µM
# In short: as §1
# [2] = at 28.7 µM (top of the series), parasite line A
# [3] = at 28.7 µM (top of the series), parasite line B
# [4] = at 12.8 µM (top of the series), parasite line A
# [5] = at 12.8 µM (top of the series), parasite line B
# Potency is read from the fitted curve at half-maximal effect.
structure (smiles),measurement,setting,value
CCC(=O)c1ccc2c(c1)N(CCCN1CCN(CCO)CC1)c1ccccc1S2,Potency,[1]; parasite line A,10 µM (active)
same,Potency,[1]; parasite line B,11.2 µM (active)
same,Potency,3D7,10 µM (active)
same,Potency,7G8,11.2 µM (active)
same,Potency,AA1029,12.6 µM (active)
same,Potency,AS120,12.6 µM (active)
same,Potency,ATS189,12.6 µM (active)
same,Potency,CP191,5.62 µM (active)
same,Potency,CP201,15.1 µM (active)
same,Potency,CP203,15.1 µM (active)
same,Potency,CP211,13.5 µM (active)
same,Potency,CP217,8.91 µM (active)
same,Potency,CP237,7.94 µM (active)
CCCCCCCCCCCCCC(=O)OCC(COP(=O)([O-])OCC[N+](C)(C)C)OC(=O)CCCCCCCCCCCCC (stereo not given),"activity, negative = inhibition",[1]; [2],4.09%
same,"activity, negative = inhibition",[1]; [3],-2.15%
same,Potency,3D7,inactive
same,Potency,7G8,inactive
same,Potency,AA1029,inactive
same,Potency,AS120,inactive
same,Potency,ATS189,inactive
same,Potency,ATS95,inactive
same,Potency,C2A,inactive
same,Potency,CP185,inactive
same,Potency,CP191,inactive
same,Potency,CP192,inactive
same,Potency,CP194,inactive
same,Potency,CP201,inactive
same,Potency,CP211,inactive
same,Potency,CP215,inactive
same,Potency,CP217,inactive
same,Potency,CP237,inactive
same,Potency,CP238,inactive
same,Potency,CP247,inactive
Cc1cccc(C)c1NC(=O)NC1=CCCN1C,"activity, negative = inhibition",[1]; [2],5.4%
same,"activity, negative = inhibition",[1]; [3],1.38%
same,Potency,3D7,inactive
same,Potency,7G8,inactive
same,Potency,AA1029,inactive
same,Potency,ATS189,inactive
same,Potency,ATS95,inactive
same,Potency,C2A,inactive
same,Potency,CP185,inactive
same,Potency,CP191,inactive
same,Potency,CP192,inactive
same,Potency,CP194,inactive
same,Potency,CP201,inactive
same,Potency,CP203,inactive
same,Potency,CP211,inactive
same,Potency,CP215,inactive
same,Potency,CP217,inactive
same,Potency,CP237,inactive
same,Potency,CP238,inactive
same,Potency,CP247,inactive
O=C(O)Cc1cc(I)c(Oc2ccc(O)c(I)c2)c(I)c1,"activity, negative = inhibition",[1]; [4],1.81%
same,"activity, negative = inhibition",[1]; [5],6.07%
same,Potency,3D7,inactive
same,Potency,7G8,inactive
same,Potency,AA1029,inactive
same,Potency,AS120,inactive
same,Potency,ATS189,inactive
same,Potency,ATS95,inactive
same,Potency,C2A,inactive
same,Potency,CP185,inactive
same,Potency,CP191,inactive
same,Potency,CP192,inactive
same,Potency,CP194,inactive
same,Potency,CP201,inactive
same,Potency,CP211,inactive
same,Potency,CP215,inactive
same,Potency,CP217,inactive
same,Potency,CP237,inactive
same,Potency,CP238,inactive
same,Potency,CP247,inactive
CN(C)CCCSc1ccccc1NC(=O)/C=C/c1ccccc1,"activity, negative = inhibition",[1]; [2],13.3%
same,"activity, negative = inhibition",[1]; [3],3.42%
same,Potency,3D7,inactive
same,Potency,7G8,inactive
same,Potency,AS120,inactive
same,Potency,ATS189,inactive
same,Potency,ATS95,inactive
same,Potency,C2A,inactive
same,Potency,CP185,inactive
same,Potency,CP191,inactive
same,Potency,CP192,inactive
same,Potency,CP194,inactive
same,Potency,CP201,inactive
same,Potency,CP203,inactive
same,Potency,CP211,inactive
same,Potency,CP215,inactive
same,Potency,CP217,inactive
same,Potency,CP238,inactive
same,Potency,CP247,inactive
CO/N=C(/C(=O)N[C@@H]1C(=O)N2C(C(=O)O)=C(COC(N)=O)CS[C@H]12)c1ccco1,"activity, negative = inhibition",[1]; [2],6.01%
same,"activity, negative = inhibition",[1]; [3],2.26%
same,Potency,3D7,inactive
same,Potency,AA1029,inactive
same,Potency,AS120,inactive
same,Potency,ATS189,inactive
same,Potency,ATS95,inactive
same,Potency,C2A,inactive
same,Potency,CP185,inactive
same,Potency,CP191,inactive
same,Potency,CP192,inactive
same,Potency,CP194,inactive
same,Potency,CP201,inactive
same,Potency,CP203,inactive
same,Potency,CP211,inactive
same,Potency,CP215,inactive
same,Potency,CP217,inactive
same,Potency,CP237,inactive
same,Potency,CP238,inactive
same,Potency,CP247,inactive
N#Cc1ccc2c(c1)N(CCCN1CCC(O)CC1)c1ccccc1S2,"activity, negative = inhibition",[1]; [2],-11.2%
same,"activity, negative = inhibition",[1]; [3],-26.8%
same,Potency,3D7,inactive
same,Potency,7G8,12.6 µM (active)
same,Potency,AA1029,11.2 µM (active)
same,Potency,C2A,inactive
same,Potency,CP192,inactive
same,Potency,CP217,inactive
CCN(CC)CCCC(C)Nc1cc(/C=C/c2ccccc2Cl)nc2cc(Cl)ccc12 (stereo not given),Potency,[1]; parasite line A,1.78 µM (active)
same,Potency,[1]; parasite line B,2 µM (active)
same,Potency,3D7,1.41 µM (active)
same,Potency,7G8,0.794 µM (active)
same,Potency,AA1029,2.24 µM (active)
same,Potency,AS120,2 µM (active)
same,Potency,ATS189,3.55 µM (active)
same,Potency,ATS95,2.51 µM (active)
same,Potency,C2A,1.12 µM (active)
same,Potency,CP185,2.82 µM (active)
same,Potency,CP191,1.26 µM (active)
same,Potency,CP194,12 µM (active)
same,Potency,CP201,4.78 µM (active)
same,Potency,CP203,10.7 µM (active)
same,Potency,CP211,15.1 µM (active)
same,Potency,CP215,13.5 µM (active)
same,Potency,CP217,3.16 µM (active)
same,Potency,CP237,1.78 µM (active)
same,Potency,CP238,4.47 µM (active)
same,Potency,CP247,3.55 µM (active)
COc1ccc(-c2noc(CC(=O)O)c2-c2ccc(OC)cc2)cc1,"activity, negative = inhibition",[1]; [2],5.47%
same,"activity, negative = inhibition",[1]; [3],9.58%
same,Potency,3D7,inactive
same,Potency,7G8,inactive
same,Potency,AA1029,inactive
same,Potency,AS120,inactive
same,Potency,ATS189,inactive
same,Potency,ATS95,inactive
same,Potency,C2A,inactive
same,Potency,CP185,inactive
same,Potency,CP191,inactive
same,Potency,CP192,inactive
same,Potency,CP194,inactive
same,Potency,CP201,inactive
same,Potency,CP211,inactive
same,Potency,CP215,inactive
same,Potency,CP217,inactive
same,Potency,CP237,inactive
same,Potency,CP238,inactive
same,Potency,CP247,inactive
O=C1NCCN1c1ncc([N+](=O)[O-])s1,"activity, negative = inhibition",[1]; [4],-20%
same,"activity, negative = inhibition",[1]; [5],-14.4%
same,Potency,3D7,inactive
same,Potency,7G8,inactive
same,Potency,AA1029,inactive
same,Potency,AS120,inactive
same,Potency,ATS189,inactive
same,Potency,ATS95,inactive
same,Potency,C2A,inactive
same,Potency,CP185,inactive
same,Potency,CP191,inactive
same,Potency,CP192,inactive
same,Potency,CP194,inactive
same,Potency,CP203,inactive
same,Potency,CP211,inactive
same,Potency,CP215,inactive
same,Potency,CP217,inactive
same,Potency,CP237,inactive
same,Potency,CP238,inactive
same,Potency,CP247,inactive
